According to PubChem BioAssay AID1159580 (chemical genetic matrix, 2015):
Hit rate of the full screen: of about 5,500 compounds, about 2,000 (36%) were called active. Not shown: some 18% with an inconclusive outcome. Rule as the data show it: active = normalized growth mostly below about 0.91 (no sharp cut-off); inconclusive = no clear call, values can overlap the other calls; inactive = mostly above about 0.92. This is one part of the list.

Assay: chemical genetic growth profiling, strain panel (AID 1159580);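 also: tested at 20 µM; growth read once vehicle control cultures reached saturation at 30 °C; 1 = growth at the plate median or of vehicle wells; lower values mean less growth of the strain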
Details: growth OD

Measured: normalized growth

CCCCC1C(=O)N(c2ccccc2)N(c2ccc(O)cc2)C1=O (stereo not given)
inactive: S. cerevisiae deletion strains, locus YJR075W, strain HOC1, hits give low values 0.998 | S. cerevisiae deletion strains, locus YKL009W, strain mrt4, hits give low values 1.01 | S. cerevisiae deletion strains, locus YKL068W, hits give low values 0.987 | S. cerevisiae deletion strains, locus YKL085W, strain MDH1 (second series), hits give low values 0.993 | S. cerevisiae deletion strains, locus YKL085W, strain MDH1, hits give low values 0.993 | S. cerevisiae deletion strains, locus YKL160W, strain elf1, hits give low values 1.03 | S. cerevisiae deletion strains, locus YKL190W, strain CNB1, hits give low values 1 | S. cerevisiae deletion strains, locus YKR001C, strain vps1, hits give low values 0.927 | S. cerevisiae deletion strains, locus YKR026C, strain gcn3, hits give low values 1.01 | S. cerevisiae deletion strains, locus YKR091W, strain srl3, hits give low values 0.996 | S. cerevisiae deletion strains, locus YLL001W, strain dnm1, hits give low values 1.02 | S. cerevisiae deletion strains, locus YLL026W, hits give low values 1 | S. cerevisiae deletion strains, locus YLL041C, strain sdh2, hits give low values 1 | S. cerevisiae deletion strains, locus YLR027C, strain aat2, hits give low values 0.994 | S. cerevisiae deletion strains, locus YLR039C, strain RIC1, hits give low values 0.963 | S. cerevisiae deletion strains, locus YLR058C, strain SHM2, hits give low values 0.976 | S. cerevisiae deletion strains, locus YLR102C, strain apc9, hits give low values 0.996 | S. cerevisiae deletion strains, locus YLR113W, strain HOG1, hits give low values 0.948 | S. cerevisiae deletion strains, locus YLR221C, strain rsa3, hits give low values 1.02 | S. cerevisiae deletion strains, locus YLR258W, strain gsy2, hits give low values 0.998 | S. cerevisiae deletion strains, locus YLR262C, strain YPT6 (second series), hits give low values 0.956 | S. cerevisiae deletion strains, locus YLR262C, strain YPT6, hits give low values 0.903 | S. cerevisiae deletion strains, locus YLR268W, strain sec22, hits give low values 1.04 | S. cerevisiae deletion strains, locus YLR320W, strain mms22, hits give low values 1.04 | S. cerevisiae deletion strains, locus YLR330W, strain CHS5, hits give low values 0.996 | S. cerevisiae deletion strains, locus YLR342W, strain FKS1 (second series), hits give low values 0.99 | S. cerevisiae deletion strains, locus YLR342W, strain FKS1, hits give low values 1.01 | S. cerevisiae deletion strains, locus YLR357W, strain rsc2, hits give low values 1.01 | S. cerevisiae deletion strains, locus YLR370C, strain arc18, hits give low values 1 | S. cerevisiae deletion strains, locus YLR371W, strain rom2, hits give low values 0.971 | S. cerevisiae deletion strains, locus YLR384C, strain iki3, hits give low values 0.997 | S. cerevisiae deletion strains, locus YLR418C, strain cdc73, hits give low values 1 | S. cerevisiae deletion strains, locus YML016C, strain PPZ1, hits give low values 0.991 | S. cerevisiae deletion strains, locus YML032C, strain rad52, hits give low values 0.996 | S. cerevisiae deletion strains, locus YML120C, strain ndi1, hits give low values 1.01 | S. cerevisiae deletion strains, locus YML124C, strain tub3, hits give low values 0.99 | S. cerevisiae deletion strains, locus YMR058W, strain fet3, hits give low values 1 | S. cerevisiae deletion strains, locus YMR078C, strain ctf18, hits give low values 0.986 | S. cerevisiae deletion strains, locus YMR125W, strain sto1, hits give low values 1 | S. cerevisiae deletion strains, locus YMR129W, hits give low values 1.01 | S. cerevisiae deletion strains, locus YMR205C, strain PFK2, hits give low values 1.02 | S. cerevisiae deletion strains, locus YMR223W, strain ubp8, hits give low values 0.968 | S. cerevisiae deletion strains, locus YMR231W, strain pep5, hits give low values 1 | S. cerevisiae deletion strains, locus YMR307W, strain GAS1, hits give low values 0.952 | S. cerevisiae deletion strains, locus YNL067W, strain RPL9B, hits give low values 0.999 | S. cerevisiae deletion strains, locus YNL071W, strain lat1, hits give low values 0.997 | S. cerevisiae deletion strains, locus YNL153C, strain GIM3, hits give low values 0.984 | S. cerevisiae deletion strains, locus YNL183C, strain NPR1, hits give low values 0.954 | S. cerevisiae deletion strains, locus YNL209W, strain ssb2, hits give low values 1 | S. cerevisiae deletion strains, locus YNL233W, strain BNI4, hits give low values 0.989 | S. cerevisiae deletion strains, locus YNL248C, strain rpa49, hits give low values 1.03 | S. cerevisiae deletion strains, locus YNL250W, strain rad50, hits give low values 0.985 | S. cerevisiae deletion strains, locus YNL271C, strain bni1, hits give low values 1 | S. cerevisiae deletion strains, locus YNL298W, strain CLA4, hits give low values 0.987 | S. cerevisiae deletion strains, locus YNL307C, strain MCK1, hits give low values 0.987 | S. cerevisiae deletion strains, locus YNL322C, strain KRE1 (second series), hits give low values 1.02 | S. cerevisiae deletion strains, locus YNL322C, strain KRE1, hits give low values 0.993 | S. cerevisiae deletion strains, locus YNR049C, strain mso1, hits give low values 1.01 | S. cerevisiae deletion strains, locus YNR052C, strain pop2, hits give low values 0.996 | S. cerevisiae deletion strains, locus YOL006C, strain TOP1, hits give low values 0.982 | S. cerevisiae deletion strains, locus YOL012C, strain htz1 0.972 | S. cerevisiae deletion strains, locus YOL147C, strain pex11, hits give low values 0.998 | S. cerevisiae deletion strains, locus YOR001W, strain rrp6, hits give low values 0.989 | S. cerevisiae deletion strains, locus YOR061W, strain CKA2, hits give low values 0.959 | S. cerevisiae deletion strains, locus YOR069W, strain VPS5, hits give low values 1 | S. cerevisiae deletion strains, locus YOR070C, strain gyp1, hits give low values 1.02 | S. cerevisiae deletion strains, locus YOR080W, strain dia2, hits give low values 0.993 | S. cerevisiae deletion strains, locus YOR083W, strain WHI5, hits give low values 1.04 | S. cerevisiae deletion strains, locus YOR106W, strain vam3, hits give low values 1.02 | S. cerevisiae deletion strains, locus YOR136W, strain idh2, hits give low values 0.983 | S. cerevisiae deletion strains, locus YOR144C, strain elg1, hits give low values 0.985 | S. cerevisiae deletion strains, locus YOR184W, strain ser1, hits give low values 0.983 | S. cerevisiae deletion strains, locus YOR231W, strain MKK1, hits give low values 0.987 | S. cerevisiae deletion strains, locus YOR265W, strain rbl2, hits give low values 0.996 | S. cerevisiae deletion strains, locus YOR270C, strain vph1, hits give low values 1.03 | S. cerevisiae deletion strains, locus YOR290C, strain snf2, hits give low values 1.02 | S. cerevisiae deletion strains, locus YOR316C, strain cot1, hits give low values 0.989 | S. cerevisiae deletion strains, locus YPL051W, strain arl3, hits give low values 1.01 | S. cerevisiae deletion strains, locus YPL055C, strain LGE1, hits give low values 0.938 | S. cerevisiae deletion strains, locus YPL078C, strain atp4, hits give low values 1.02 | S. cerevisiae deletion strains, locus YPL106C, strain sse1, hits give low values 1.02 | S. cerevisiae deletion strains, locus YPL240C, strain hsp82, hits give low values 1.01 | S. cerevisiae deletion strains, locus YPL241C, strain CIN2, hits give low values 0.99 | S. cerevisiae deletion strains, locus YPL256C, strain CLN2, hits give low values 0.953 | S. cerevisiae deletion strains, locus YPR119W, strain clb2, hits give low values 0.982 | S. cerevisiae deletion strains, locus YPR141C, strain kar3, hits give low values 0.972 | S. cerevisiae deletion strains, locus YPR163C, strain tif3, hits give low values 0.986 | S. cerevisiae deletion strains, locus YPR167C, strain met16, hits give low values 0.987 | S. cerevisiae deletion strains, strain wtn01, hits give low values 1 | S. cerevisiae strains, strain wild type, hits give low values 1
